# Results filed as inconclusive are left out. Calls of active or inactive are those of the source. The calls were made as follows, unless noted: active = hit-call score of the fitted dose curve at least 0.9, where 1 is the maximum; inactive = score below 0.9.
# Experiments:
# [1] = test system: TTR (gene 7276); experiment: CCTE_GLTED_hTTR_0.125uM: CCTE's human Transthyretin (hTTR) Inhibition Assay, with 0.125uM TTR, Great Lakes Toxicology and Ecology Division (GLTED) Lab (AID 2284431);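 also: hits lower the fluorescence signal relative to DMSO baseline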
# How it was run: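 Cell-free displacement of the fluorescent probe ANSA from human TTR (0.125uM) after 2 h incubation with test chemical. Fluorescence read at 380 nm excitation/475 nm emission; loss of signal fitted relative to DMSO baseline.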
# [2] = test system: SRY-box transcription factor 17 (SOX17) Protein Expression, Deisenroth Lab, SOX17 (gene 64321); experiment: CCTE_Deisenroth_DEVTOX-GLR_Endo_SOX17: CCTE's DevTox GLR-Endo Assay Evaluation of SRY-box transcription factor 17 (SOX17) Protein Expression, Deisenroth Lab (AID 2284413)
# How it was run: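 RUES2-GLR human pluripotent cells were seeded 24 h, then differentiated toward endoderm for 48 h with two chemical exposures 24 h apart (10-point series, 1 nM - 200 uM). Nuclei-stained fixed cells were imaged; endpoint is percent change in SOX17+ cells versus 0.2% DMSO.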
# [3] = test system: Brachyury (BRA) Protein Expression, TBXT (gene 6862); experiment: CCTE_Deisenroth_DEVTOX-GLR_Endo_BRA: CCTE's DevTox GLR-Endo Assay Evaluation of Brachyury (BRA) Protein Expression, Deisenroth Lab (AID 2284417)
# How it was run: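 Percent BRA+ (mesoderm) RUES2-GLR cells after 48 h differentiation with two exposures, 1 nM - 200 uM; 0.2% DMSO control subtracted.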
# [4] = CCTE_Deisenroth_DEVTOX-GLR_Endo_CellCount: Viability Assessment in CCTE's DevTox GLR-Endo Assay, Deisenroth Lab (AID 2284420)
# Experimental: CCTE_Deisenroth_DEVTOX-GLR_Endo assay is a cell-based, multiplex-readout assay that uses RUES2-GLR, a human pluripotent cell line, with measurements taken at 48 hours after chemical dosing in a 384-well microplateCCTE_Deisenroth_DEVTOX-GLR_Endo_CellCount is 1 of 4 assay components calculated from the CCTE_Deisenroth_DEVTOX-GLR_Endo assay and it measures cell count. Using fluorescent nuclear staining, loss-of-signal activity can be used to understand changes in cell viability with fluorescent microscopy. It is designed to make measurements of nuclei counts as a surrogate for cell number, as detected with optical fluorescence microscopy by Perkin Elmer Harmony nuclei detection algorithm. To generalize the intended target to other relatable targets, this assay component is annotated to the cell cycle intended target family, where the subfamily is cytotoxicity.Data from the assay component CCTE_Deisenroth_DEVTOX-GLR_Endo_CellCount was analyzed as 1 assay endpoint. The endpoint the percent change in cell count relative to the 0.2% DMSO control in the CCTE_Deisenroth_DEVTOX-GLR_Endo assay. Furthermore, this assay endpoint can be referred to as a primary readout, because this assay has produced multiple assay endpoints where this one serves as a measure of cytotoxicity.
# All assay protocols are aligned to the DevTox GLR-Endo assay workflow. Cells are seeded into 384-well microplates for 24 hours prior to initiating differentiation in defined media for a total duration of 48 hours. A total of two chemical exposures are administered in 24-hour intervals during the 48-hour differentiation period. At the assay termination point, cells are fixed and stained with a fluorescent dye demarcating the nucleus. High-content imaging is used to acquire brightfield and fluorescent channel images across 5 fields per well. Cell identification and mean biomarker fluorescence intensities are calculated with image analysis software to determine the total cell counts for viability assessment and the biomarker expression frequency for each lineage-dependent assay. A typical experimental design tests a 10-point concentration series (1 nM - 200 uM) for 28 compounds in single technical replicate. Assay plate controls include non-differentiated pluripotent cells (baseline control), lineage-specific differentiated cells (differentiation control), and DMSO solvent exposed differentiated cells (solvent control). Experiments typically comprise a minimum of four experimental replicates (n=4).
# [5] = test system: SRY-box transcription factor 2 (SOX2) Protein Expression, Deisenroth Lab, SOX2 (gene 6657); experiment: CCTE_Deisenroth_DEVTOX-GLR_Pluri_SOX2: CCTE's DevTox GLR-Pluri Assay Evaluation of SRY-box transcription factor 2 (SOX2) Protein Expression, Deisenroth Lab (AID 2284428)
# How it was run: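 Human pluripotent RUES2-GLR cells were seeded 24 h, then differentiated 48 h in defined media with two chemical doses at 24-h intervals (10-point, 1 nM–200 uM). Nuclear-stained cells were imaged; SOX2+ cells/cell count gave percent change versus 0.2% DMSO control.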
# [6] = CCTE_Deisenroth_DEVTOX-GLR_Pluri_CellCount: Viability Assessment in CCTE's DevTox GLR-Pluri Assay Evaluation of Total Cell Counts, Deisenroth Lab (AID 2284430)
# How it was run: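 Cytotoxicity readout: fluorescent nuclei counts by high-content imaging, expressed as percent change relative to 0.2% DMSO. Human RUES2-GLR pluripotent line differentiated 48 h, dosed twice at 24-h intervals across 1 nM - 200 uM (10 points).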
# [7] = test system: Brachyury (BRA) Protein Expression, Deisenroth Lab, TBXT (gene 6862); experiment: CCTE_Deisenroth_DEVTOX-GLR_Pluri_BRA: CCTE's DevTox GLR-Pluri Assay Evaluation of Brachyury (BRA) Protein Expression, Deisenroth Lab (AID 2284429; active = hit-call score of the fitted dose curve at least 0.9, where 1 is the maximum)
# How it was run: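 Percent BRA+ cells (BRA+ count over total cells) by high-content imaging of fixed RUES2-GLR cultures, corrected by 0.2% DMSO control. Cells received two doses over 48-hour differentiation, 1 nM–200 uM, n=4 experiments.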
# [8] = test system: SRY-box transcription factor 17 (SOX17) Protein Expression, Deisenroth Lab, SOX17 (gene 64321); experiment: CCTE_Deisenroth_DEVTOX-GLR_Pluri_SOX17: CCTE's DevTox GLR-Pluri Assay Evaluation of SRY-box transcription factor 17 (SOX17) Protein Expression, Deisenroth Lab (AID 2284427; active = hit-call score of the fitted dose curve at least 0.9, where 1 is the maximum)
# How it was run: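 RUES2-GLR human pluripotent cells were seeded 24 h, then differentiated 48 h in defined media with two chemical exposures 24 h apart (10-point series, 1 nM - 200 uM). Fixed, nuclear-stained cells were imaged; %SOX17+ cells minus 0.2% DMSO control reported.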
smiles,measurement,setting,value
O=C(NS(=O)(=O)/C=C/c1ccccc1)c1ccc(F)cc1Cl,AC50,[1],13 µM (active)
COC(=O)c1c(Cl)c(Cl)c(C(=O)OC)c(Cl)c1Cl,AC50,[1],0.0546 µM (active)
Cn1c(=O)c2c(ncn2C)n(C)c1=O,outcome,[2],inactive
same,outcome,[3],inactive
same,outcome,[4],inactive
same,outcome,[5],inactive
same,outcome,[6],inactive
O=C1CCC(N2C(=O)c3ccccc3C2=O)C(=O)N1 (stereo not drawn),AC50,[2],1.56 µM (active)
same,outcome,[3],inactive
same,outcome,[4],inactive
same,outcome,[5],inactive
same,outcome,[7],inactive
same,outcome,[6],inactive
C[C@](N)(Cc1ccc(O)c(O)c1)C(=O)O,outcome,[2],inactive
same,outcome,[3],inactive
same,outcome,[4],inactive
same,AC50,[5],0.308 µM (active)
same,AC50,[7],153 µM (active)
same,outcome,[6],inactive
C=CCCCCCCCCC(=O)O,AC50,[1],7.39 µM (active)
Oc1ccc2c(c1)-c1ccccc1C2,AC50,[1],7.96 µM (active)
CC(C)=CCCC(C)CCO (stereo not drawn),AC50,[1],45.8 µM (active)
COc1ccc(/C=C/S(=O)(=O)NC(=O)c2ccc(C)cc2Cl)cc1,AC50,[1],12.1 µM (active)
CC[C@H](C)C(=O)O[C@H]1C[C@@H](C)C=C2C=C[C@H](C)[C@H](CC[C@@H]3C[C@@H](O)CC(=O)O3)[C@H]21,AC50,[2],6.57 µM (active)
same,AC50,[3],54.2 µM (active)
same,AC50,[4],2.81 µM (active)
same,AC50,[8],100 µM (active)
same,AC50,[5],14.5 µM (active)
same,AC50,[7],20.8 µM (active)
same,AC50,[6],9.67 µM (active)
Nc1ccc(Nc2ccccc2)cc1,AC50,[1],31.5 µM (active)
O=C(O)c1cc(N=Nc2ccc(S(=O)(=O)Nc3ccccn3)cc2)ccc1O,outcome,[2],inactive
same,outcome,[4],inactive
same,outcome,[8],inactive
same,AC50,[5],100 µM (active)
same,outcome,[7],inactive
same,outcome,[6],inactive
same,AC50,[1],0.422 µM (active)
Nc1nc2ncc(CNc3ccc(C(=O)N[C@@H](CCC(=O)O)C(=O)O)cc3)nc2c(=O)[nH]1,outcome,[2],inactive
same,outcome,[3],inactive
same,outcome,[4],inactive
same,outcome,[5],inactive
same,outcome,[6],inactive
